Source: PubChem BioAssay AID488839 (Broad Institute, 2010)
The campaign covered roughly 330,000 compounds. About 35 (0.01%) were called active.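 How the source made its calls: active means highest replicate inhibition of at least 50% and at least 75% of replicates reaching 50%; inconclusive means only one of the two criteria met; inactive means both criteria failed.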 These entries were drawn from the full list.

These molecules were tested against Cyclin-dependent kinase 5 (Homo sapiens) + Cyclin-dependent kinase 5 activator 1 (Homo sapiens) (UniProt Q00535+Q15078) (assay: inhibitors of human CDK5/p35 kinase, primary screen, biochemical, single concentration (AID 488839;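 further: plate controls were DMSO neutral control for no effect and GW8510 at 10 µM for full effect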)). Conditions: Recombinant CDK5/p35, ADP-Glo luminescence, 60 min; at 10 µM; active compounds read high.
Chain of Cyclin-dependent kinase 5 (Homo sapiens) + Cyclin-dependent kinase 5 activator 1 (Homo sapiens) (Q00535 whole entry, looked up): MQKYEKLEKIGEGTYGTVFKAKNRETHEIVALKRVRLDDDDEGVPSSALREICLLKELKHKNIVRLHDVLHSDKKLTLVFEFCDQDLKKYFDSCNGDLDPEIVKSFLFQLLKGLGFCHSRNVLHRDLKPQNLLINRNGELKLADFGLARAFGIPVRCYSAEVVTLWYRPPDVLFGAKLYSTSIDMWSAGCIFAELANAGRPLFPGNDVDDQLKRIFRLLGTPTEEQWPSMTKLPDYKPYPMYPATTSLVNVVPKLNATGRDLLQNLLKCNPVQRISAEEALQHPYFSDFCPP
Chain of Cyclin-dependent kinase 5 (Homo sapiens) + Cyclin-dependent kinase 5 activator 1 (Homo sapiens) (Q15078 whole entry, looked up): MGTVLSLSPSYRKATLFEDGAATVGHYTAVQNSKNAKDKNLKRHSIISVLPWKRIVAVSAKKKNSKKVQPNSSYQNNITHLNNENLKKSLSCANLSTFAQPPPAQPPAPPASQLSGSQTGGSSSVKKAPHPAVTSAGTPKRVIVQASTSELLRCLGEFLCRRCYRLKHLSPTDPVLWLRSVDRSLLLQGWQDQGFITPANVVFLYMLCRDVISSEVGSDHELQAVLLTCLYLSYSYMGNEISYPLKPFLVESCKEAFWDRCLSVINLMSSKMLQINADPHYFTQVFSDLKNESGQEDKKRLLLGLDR

inhibition, inactive:
COc1ccc(-c2csc3nc(-c4ccccc4F)oc(=O)c23)cc1OC -0.745%
CCCN1CNC(=S)N(CCc2ccccc2)C1 0.897%
OCc1n[nH]c(CO)n1 -0.355%
CC(C)COC(=O)n1c(=O)oc2ccc(S(=O)(=O)N3CCCCC3)cc21 -6.42%
COc1ccc(NC(=O)CC2C(=O)NC3CCCCC3N2C(=O)c2ccc(F)cc2)cc1 (stereo unspecified) 0.318%
CN(CC(=O)Nc1ccc(F)cc1)CC(=O)N1CCCCC1 1.08%
Cc1coc2c(O)cc3c(c12)OC1(N2CCCCC2)C(=O)NCCCC31 (stereo unspecified) -0.717%
CCCCN1C(=O)C(C)=C(C)C1OCCc1ccc(OC)c(OC)c1 (stereo unspecified) 1.7%
N/C(=N\OC(=O)Nc1ccccc1)c1ccno1 -1.08%
Cc1c2cnn(-c3ccccc3)c(=O)c2c(C)n1CCCC(=O)N1CCN(C)CC1 0.518%
COc1ccccc1NC(=O)CSc1nnc(-c2ccoc2C)n1CCc1ccccc1 -0.569%
COc1ccccc1NC(=O)c1ccc(N2CC3CC(C2)c2cccc(=O)n2C3)c(NC(=O)c2cccnc2)c1 (stereo unspecified) -1.98%
CC1C(C)N(C(=O)CCl)c2ccccc2N1C(=O)CCl (stereo unspecified) 1.01%
C[C@H](NC(=O)C1CC(=O)N(c2ccc3c(c2)OCO3)C1)C(=O)NCc1ccco1 (stereo partly specified) -0.436%
CCc1n[nH]c(=S)n1/N=C/c1c[nH]c2ccc(Br)cc12 2.39%
COC(=O)Cc1ccc(OCC(=O)NC2CCCC2)cc1 0.995%
O=C(Nc1c2c(nn1-c1ccc(F)cc1)CS(=O)C2)C12CC3CC(CC(C3)C1)C2 (stereo unspecified) -0.258%
Cc1cccc(C(=O)NCc2nnc(SC(C)C(=O)Nc3nnc(C)s3)n2C)c1 (stereo unspecified) 1.14%
COc1ccc(Cl)cc1NC(=O)COC(=O)C(CC(C)C)N1C(=O)C2CC=CCC2C1=O (stereo unspecified) -0.94%
CCOC(=O)c1ccc2[nH]c(C)c(CN3CCN(C)CC3)c(=O)c2c1 -4.67%
COc1ccc(OC)c(NC(=O)CN(Cc2ccc(Cl)cc2)S(C)(=O)=O)c1 0.423%
O=C(CSc1nnc(SCc2ccc(Cl)cc2)s1)N/N=C/c1ccccc1Cl -1.05%
O=S(=O)(NCCSc1ccccn1)c1ccc(Cl)cc1 0.39%
O=C(C1CCN(C2CCN(Cc3ccc4cc(F)ccc4n3)CC2)CC1)N1CCCC1 0.175%
COc1ccc(C(=O)Cn2nnc(-c3ccc(N4CCOCC4)cc3)n2)cc1OC -3.2%
COC(=O)c1c(NC(=O)c2c(Cl)cnn2C)sc(C)c1C -2.29%
O=c1[nH]c2ccc(S(=O)(=O)N3CCCC3)cc2[nH]1 -0.663%
CCOc1ccc(OCCSc2nc3ccccc3n2CC(=O)O)cc1 0.306%
Cc1nc(-c2nnc(SCC(=O)Nc3cc(C(F)(F)F)cc(C(F)(F)F)c3)n2C)cs1 -0.227%
CCCCCCCC(=O)OC(CN1CCCCCC1)CN1CCCC1=O (stereo unspecified) 0.855%
CC(CC(=O)Nc1ccc(F)cc1F)S(=O)(=O)c1ccc2c(c1)NC(=O)CO2 (stereo unspecified) 0.798%
COc1ccccc1NC(=O)C1CCCN(c2cc(C)nc3ncnn23)C1 (stereo unspecified) 0.792%
Cc1cccc(C)c1NC(=O)CNC(=O)C1CCCC1 0.783%
Cc1ccc(Nc2cc(=O)n(C3CCCCC3)c(=O)[nH]2)cc1C -0.561%
CC(C)NC(=O)COCc1cc(-c2ccc3c(c2)OCO3)on1 -3.05%
CC(=O)Nc1ccc(OC(=O)COc2ccc(Br)cc2)cc1 -1.45%
CCCNC(=O)c1c(Cl)cnn1-c1ccc(C)cc1 -0.745%
Cc1noc(C)c1NC(=O)Nc1ccc2c(c1)C(=O)N([C@H](C)CO)C[C@H](C)[C@@H](CN(C)S(=O)(=O)c1cn(C)cn1)O2 0.62%
O=C(CCc1nnc2ccc(NCc3ccco3)nn12)Nc1cc(F)ccc1F 0.605%
O=C(O)Cn1c(Cc2ccccc2)nc2ccccc21 -0.592%
COc1ccc(C2OC(=O)CC2C(=O)NC(C)C)cc1 (stereo unspecified) -11.3%
O=C(CC1Nc2ccccc2NC1=O)Nc1ccccc1 (stereo unspecified) 1.13%
CCCCCCSc1ccc([C@@H]2[C@@H]3C(=O)N(CC)C(=O)[C@@H]3[C@]3(C(=O)OC)CCCCN23)cc1OC -6.06%
Cc1ccccc1NS(=O)(=O)CCCCC(Cl)(Cl)Cl -0.0868%
O=C(COc1coc(CN2CCN(c3ccccc3F)CC2)cc1=O)N1CCc2ccccc21 0.232%
COc1ccc(Cl)cc1NC(=O)CN(C)CC(=O)Nc1ccc2c(c1)OCO2 1.26%
O=Cc1c(N2CCN(c3cccc(Cl)c3)CC2)nc2ccccn2c1=O -1.83%
CN1CCN(S(=O)(=O)c2ccc(N3CCN(S(=O)(=O)c4cccs4)CC3)nc2)CC1 -0.333%
CCC(C)c1ccccc1N1CC(C(=O)N2CCN(S(=O)(=O)c3ccc(F)cc3)CC2)CC1=O (stereo unspecified) 0.723%
CC(C)[C@H](NC(=O)N1CCn2c1nc1ccccc12)C(=O)NC1CC1 2.48%
COc1cc(C(=O)N2CCN(S(=O)(=O)c3ccc(C(C)C)cc3)CC2)ccc1OCC(=O)N1CCOCC1 -0.998%
Cc1cccc(NC(=O)c2ccc(OCC(=O)NCc3ccccc3)cc2)c1C 0.801%
Cc1nc2c(-c3ccc(F)cc3)c(C)nn2c(C)c1CCC(=O)NCc1ccco1 -0.00338%
CCc1ccc(C(=O)CSc2nnc(C)c(=O)[nH]2)cc1 -0.74%
Cc1cc(C)cc(Oc2nc3c(C)cccn3c(=O)c2/C=C(\C#N)C(=O)NC2CCS(=O)(=O)C2)c1 (stereo unspecified) 0.399%
CC(C)[C@H](NC(=O)N1CCn2c1nc1ccccc12)C(=O)NCCc1ccccc1 1.82%
